The structures appear in SMILES notation. Where “and” joins values, the source holds several entries; their conditions need not be identical. Equal values may be shown once. Compounds without any hit were thinned out: in the full panel of roughly 83,000, 20% have a hit.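 Interpretation: 100, growth as untreated; towards 0, rising growth inhibition; 0, no net growth; 0 to -100, cell death. Compounds scoring below 10 were considered active.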 Calls of active or inactive are those of the source.

This passage reports growth results from PubChem BioAssay (NCI).

The test system of the experiment is TK-10 renal. Nature of the experiment: NCI-60 one-dose screen, 48 h (100 = growth as untreated, 0 = no growth, -100 = all killed). Conditions: 10 µM unless noted.
As to `COC(=O)/C=C\C(C#N)(C#N)N=Cc1ccsc1`, the growth is -98.5% [100 µM] (active) and -84.4% [100 µM] (active). Regarding `CC1CC2(OC2C)C(=O)OC2CCN(C)C/C=C(/COC(=O)C1(C)O)C2=O` (centres undefined), the growth is 97.2% [100 µM] (inactive) and 101% [100 µM] (inactive). In the case of `Clc1ccc(C2C3COc4ccccc4C3=NN2c2ccccc2)cc1` (centres undefined), the growth is 77% [100 µM] (inactive) and 31.3% [100 µM] (inactive).

On to `Cc1ccc(OCC2OC(n3cnc4c(Cl)nc(Cl)nc43)CC2Oc2ccc(C)cc2)cc1` (centres undefined), for which the growth is 72.8% [100 µM] (inactive) and -96.1% [100 µM] (active). Take `CNC(=S)/C(=N\Nc1nc[nH]c1C(N)=O)C(N)=S`: the growth is 5.27% [100 µM] (active) and 4.34% [100 µM] (active).

As for `C=C(CCC(C(=O)O)C1CCC2(C)C3=C(CCC12C)C1(C)CCC(O)C(C)(C)C1CC3)C(C)C` (centres undefined), the growth is -54.9% [100 µM] (active) and -100% [100 µM] (active). Consider `COC(=O)C(Cc1nc2ccccc2[nH]c1=O)C(=O)C(=O)Nc1cc(C(F)(F)F)ccc1Cl` (centres undefined), for which the growth was -90.1% [100 µM] (active) and 0.262% [100 µM] (active). For the molecule `N#C/C=C1\C=CC(O)C(O)C1OC1OC(CO)C(O)C(O)C1O` (centres undefined), the growth is 97.1% [100 µM] (inactive) and 93.8% [100 µM] (inactive). `COc1ccc2cc1Oc1ccc(cc1)C[C@@H]1c3cc(c(OC)cc3CCN1C)Oc1c(OC)c(OC)cc3c1[C@H](C2)N(C)CC3`: the growth was 33.5% [100 µM] (inactive) and -100% [100 µM] (active). The result for `Cc1coc2c1C(OC(=O)C(C)C)C1(C)C(C)CCC(O)C1C2=O` (centres undefined) reads 87.9% [100 µM] (inactive) and 63.5% [100 µM] (inactive); that for `COC(=O)C1CCC(=O)N1CN(C(C)=O)c1cccc(O)c1` (centres undefined), 77.3% [100 µM] (inactive) and 106% [100 µM] (inactive). Turning to `O=C1CC(c2ccccc2)NCCCCN2CC(CN1)C(C(O)c1ccccc1)C2=O` (centres undefined), the growth is 97.8% [100 µM] (inactive) and 88.7% [100 µM] (inactive). For the molecule `O=C(O)CCCC(=O)Nn1c(Cc2ccc(Cl)cc2)n[nH]c1=O`, the growth is 85.5% [100 µM] (inactive) and 95% [100 µM] (inactive). With `COC(=O)/C(=N\NC(=S)NN)C(C(=O)OC)C(=O)C(=O)Nc1cccc(C(F)(F)F)c1` (centres undefined), the growth was 155% [100 µM] (inactive) and 108% [100 µM] (inactive). The result for `O=C(Cc1nc2ccc(C(=O)c3ccccc3)cc2[nH]c1=O)C(=O)Nc1ccccc1[N+](=O)[O-]` reads 75.1% [100 µM] (inactive) and 12.6% [100 µM] (inactive); that for `Cc1cc(S(=O)(=O)O)c(NC(=O)c2oc3cc(O)ccc3c(=O)c2C)cc1Cl`, 90.8% [100 µM] (inactive) and 91.7% [100 µM] (inactive). Regarding `COc1cc2c(c3c1c(=O)c1ccccc1n3C)C=C([N+](=O)[O-])C(C)(C)O2`, the growth was 31.2% [100 µM] (inactive) and -98.1% [100 µM] (active). Turning to `O=C1c2ccccc2-c2c1c1ccccc1c(=O)n2-c1cccnc1`, the growth is 59.8% [100 µM] (inactive) and -34% [100 µM] (active). Consider `C=C1CC2(C)CCC(OC(=O)C3(C)OC3C)C(C)(OC(C)=O)C2CC1=C(C)C` (centres undefined), for which the growth is 89.2% [100 µM] (inactive) and 49.5% [100 µM] (inactive). With `COc1ccc2cc(CN3CCC(C4CCNCC4)CC3)ccc2c1`, the growth is -89.6% [100 µM] (active) and -100% [100 µM] (active).

For `CC1=CC(=O)c2ccc(C)cc2C1=O`, the growth was -100% [100 µM] (active). Turning to `COc1cc2oc3c(c(=O)c2c(O)c1/C=C/C(C)C)CCC(C)(C)Oc1cc(O)ccc1-3`, the growth is 35% [100 µM] (inactive) and -96.5% [100 µM] (active).

`Cc1ccc(/C=N/Nc2nncc3ccccc23)s1`: the growth was 105% [100 µM] (inactive) and 21.6% [100 µM] (inactive). `Clc1c(Cl)c(Cl)c2nn(C3CCCO3)nc2c1Cl` (centres undefined): the growth was 24.5% [100 µM] (inactive) and -76.8% [100 µM] (active).

`Cc1ccc(/C=C2/N=C(N/N=C\c3ccccc3)NC2=O)cc1`: the growth is -15.5% [100 µM] (active) and 0.251% [100 µM] (active).

In the case of `CCCCC1C(=O)N(c2ccc(S(=O)(=O)Nc3ccccn3)cc2)N(c2ccc(O)c(C(=O)O)c2)C1=O` (centres undefined), the growth was 102% [100 µM] (inactive) and 94.2% [100 µM] (inactive). On to `CCCCCCCCCC(=O)CC(=O)c1c(O)cc(O)cc1O`, for which the growth was -1.86% [75 µM] (active) and 10% [75 µM] (inactive). `Clc1ccc(C2NN=C3c4ccccc4OCC32)cc1` (centres undefined): the growth is 7.98% [100 µM] (active) and 5.96% [100 µM] (active). `CCCCCCCCOC(=O)C12Oc3ccc(-c4ccc5c(c4O)C(O)=C4C(=O)CC(C)C(O)C4(C(=O)OCCCCCCCC)O5)c(O)c3C(O)=C1C(=O)CC(C)C2O` (centres undefined): the growth was -21.8% [100 µM] (active) and -100% [100 µM] (active). For the molecule `COc1ccc(N=C(C)C(C)=Nc2ccc(OC)cc2)cc1`, the growth was 77.8% [100 µM] (inactive) and -88.6% [100 µM] (active). With `CC(=O)C1=C(C)N2C(=NC3=C(CCc4ccccc43)C2c2cccc(Br)c2)S1` (centres undefined), the growth was 112% [100 µM] (inactive) and 48.5% [100 µM] (inactive).

For the molecule `O=c1c2ccccc2nc(-c2ccccc2)n1/N=C/c1ccccc1[N+](=O)[O-]`, the growth is 66.7% [100 µM] (inactive) and 0.136% [100 µM] (active). The value for `COc1cc2c(cc1-c1coc3cc(O)ccc3c1=O)OCO2` was 81.2% [100 µM] (inactive) and 3.05% [100 µM] (active).

On to `Fc1ccc(Nc2nc(Cl)c3[nH]cnc3n2)cc1Cl`, for which the growth was 48.7% [100 µM] (inactive) and -27.6% [100 µM] (active). The value for `O=C1c2ccccc2-c2c1c1ccccc1c(=O)n2CCO` was 41.8% [100 µM] (inactive) and 3.35% [100 µM] (active); that for `CC(=N\N=C\c1ccccn1)/C(C)=N/N=C/c1ccccn1` was 108% [100 µM] (inactive) and 118% [100 µM] (inactive). For the molecule `COc1ccc2nc(N/N=C/c3ccc(C)s3)cc(C)c2c1`, the growth was -94.1% [100 µM] (active) and -97.3% [100 µM] (active). As to `CC1OC(Oc2c(-c3cc(O)c(O)c(O)c3)oc3cc(O)cc(O)c3c2=O)C(O)C(O)C1O` (centres undefined), the growth was 90.9% [100 µM] (inactive) and 92.6% [100 µM] (inactive). Take `CCOc1cc2c(cc1O)C=C[C@@H]1[C@@H]2CC[C@]2(C)[C@@H](O)CC[C@@H]12`: the growth was -4.09% [100 µM] (active) and -100% [100 µM] (active).
